Sampled rows, rich in hits. Any-hit rate of the full collection: about 4.5%.
Mdm2-MdmX inh = human Mdm2/MdmX binding inhibition; 330,000 compounds, 3% hits; inhibition, % at 8 µM; SaOS-2 split-luciferase Mdm2/MdmX complementation, luminescence; O15151+Q00987;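 active = inhibition of at least 50% at 8 µM in the primary screen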
Target sequence (O15151 whole entry, looked up): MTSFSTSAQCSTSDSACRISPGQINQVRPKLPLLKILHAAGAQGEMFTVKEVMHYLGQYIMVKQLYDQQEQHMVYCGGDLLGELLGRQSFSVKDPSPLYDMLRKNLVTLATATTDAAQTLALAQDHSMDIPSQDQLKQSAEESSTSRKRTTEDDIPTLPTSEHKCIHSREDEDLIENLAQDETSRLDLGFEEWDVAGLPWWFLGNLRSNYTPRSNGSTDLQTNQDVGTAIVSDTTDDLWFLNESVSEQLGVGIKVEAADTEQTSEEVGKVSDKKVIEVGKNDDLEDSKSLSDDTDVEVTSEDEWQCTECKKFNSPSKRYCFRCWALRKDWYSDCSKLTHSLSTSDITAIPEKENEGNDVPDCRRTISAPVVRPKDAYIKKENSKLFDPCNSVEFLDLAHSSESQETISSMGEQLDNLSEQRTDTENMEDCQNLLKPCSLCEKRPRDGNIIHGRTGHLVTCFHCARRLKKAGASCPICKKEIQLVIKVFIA
Target sequence (Q00987 whole entry, looked up): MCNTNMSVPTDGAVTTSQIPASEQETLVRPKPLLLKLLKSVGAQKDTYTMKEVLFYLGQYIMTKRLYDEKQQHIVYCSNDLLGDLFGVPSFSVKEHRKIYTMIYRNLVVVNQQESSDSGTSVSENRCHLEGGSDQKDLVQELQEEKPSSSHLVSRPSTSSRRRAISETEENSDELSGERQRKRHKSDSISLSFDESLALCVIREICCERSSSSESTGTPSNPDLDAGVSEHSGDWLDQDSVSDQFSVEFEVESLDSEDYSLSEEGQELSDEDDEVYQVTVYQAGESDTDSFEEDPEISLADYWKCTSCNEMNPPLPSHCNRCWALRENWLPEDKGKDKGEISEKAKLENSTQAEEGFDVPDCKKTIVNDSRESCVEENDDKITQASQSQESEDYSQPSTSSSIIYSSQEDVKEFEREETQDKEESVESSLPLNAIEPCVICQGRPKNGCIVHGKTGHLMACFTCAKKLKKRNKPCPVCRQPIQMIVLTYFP
Gli-Sufu block = Gli-Sufu pathway antagonism. Sufu-KO-LIGHT fibroblasts, Gli luciferase reporter luminescence. 340,000 compounds, 0.74% hits. inhibition, % at 5 µM;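 active = inhibition above about 55%, limit read from the data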
aSyn UTR inh = MLPCN primary screen, SNCA 5' untranslated region | alpha-synuclein 5'UTR reporter, inhibitor activity | inhibition, % (tested at 7.5 µM) | 300,000 compounds, 0.82% hits; in the data active = inhibition above about 60%;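 also: H4 neuroglioblastoma cells stably carrying SNCA 5'UTR luciferase fusion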
CSC inhib = blocks cancer stem cells. cancer stem cell-like cells viability, luminescence. inhibition, % at 7.5 µM. 300,000 compounds, 1.1% hits. AID 2717; in the data active = inhibition above about 75%; tested in HMLE shEcad cells
697 NFkB inh = inhibitors of the PMA/ionomycin-induced NF-kB reporter in 697 B cells; 697 B-cell NF-kB luciferase reporter, 16 h; inhibition, % at 4 µM; 330,000 compounds, 0.33% hits; in the data active = inhibition above about 35%
Jurkat NFkB inh = lowers PMA/ionomycin-induced NF-kB signal in Jurkat cells | 330,000 compounds, 0.53% hits | inhibition, % at 4 µM | PMA/ionomycin-induced NF-kB luciferase reporter, luminescence; in the data active = inhibition above about 50%
697 NFkB conf = lowers PMA/ionomycin-induced NF-kB signal in 697 B cells. shares compounds with 697 NFkB inh. 697 B-cell NF-kB luciferase, 16 h. inhibition, % at 4 µM. 2,000 compounds, 35% hits. AID 449746; in the data active = inhibition mostly above about 28%, no sharp cut-off; inactive = mostly below about 22%
Numbers stand for hits.

Screening COc1ccc(/C(O)=C2/C(=O)C(=O)N(c3ccccn3)C2c2ccc(OC)c(OC)c2)cc1 (stereo not drawn) returned Mdm2-MdmX inh inactive, Gli-Sufu block inactive, aSyn UTR inh inactive, CSC inhib inactive, 697 NFkB inh inactive and Jurkat NFkB inh inactive.
For Cc1cccc(NC(=O)CNC(=O)Cn2cc(C(F)(F)F)cc(Cl)c2=O)c1C the results were Mdm2-MdmX inh inactive, Gli-Sufu block inactive, 697 NFkB inh inactive and Jurkat NFkB inh inactive.
For COc1ccc(S(=O)(=O)c2cnc3ccccc3n2)cc1 the results were Mdm2-MdmX inh inactive, Gli-Sufu block inactive, aSyn UTR inh inactive, CSC inhib inactive, 697 NFkB inh inactive and Jurkat NFkB inh inactive.
`COc1ccc(CN2CC[C@H]3C=CC[C@@H](C(=O)NCCc4ccccc4)[C@H]3C2=O)cc1OC` gave Mdm2-MdmX inh inactive, Gli-Sufu block inactive, aSyn UTR inh inactive, CSC inhib inactive, 697 NFkB inh inactive and Jurkat NFkB inh inactive.
O=C(O)C1CCN(C(=O)COc2ccc3c4c(c(=O)oc3c2)CCCC4)CC1 was read as Mdm2-MdmX inh inactive, Gli-Sufu block inactive, aSyn UTR inh inactive, CSC inhib inactive, 697 NFkB inh 38, Jurkat NFkB inh inactive and 697 NFkB conf inactive.
`Cc1cc(OCC(=O)Nc2ccc(CCO)cc2)c2c(C)c(C)c(=O)oc2c1` gave Mdm2-MdmX inh inactive, Gli-Sufu block inactive, aSyn UTR inh inactive, CSC inhib inactive, 697 NFkB inh 36, Jurkat NFkB inh inactive and 697 NFkB conf 40.
CC(=O)Nc1ccc(/C(C)=N/Nc2nc(Nc3ccccc3)nc(N3CCOCC3)n2)cc1 was read as Mdm2-MdmX inh inactive, Gli-Sufu block inactive, aSyn UTR inh inactive, CSC inhib inactive, 697 NFkB inh 53.0, Jurkat NFkB inh inactive and 697 NFkB conf inactive.
`CC(=O)c1c2c3c(c(Br)ccc3n(C)c1=O)C(=O)c1ccccc1-2` gave Mdm2-MdmX inh inactive, Gli-Sufu block inactive, aSyn UTR inh inactive, CSC inhib inactive, 697 NFkB inh inactive and Jurkat NFkB inh inactive.
Screening COc1cc(/C(C)=N/NC(=S)NC(C)C)cc(OC)c1OC returned Mdm2-MdmX inh inactive, Gli-Sufu block inactive, aSyn UTR inh inactive, CSC inhib inactive, 697 NFkB inh inactive and Jurkat NFkB inh inactive.
For Cc1ccc2c(c1)C(O)(C1COC(C)(C)CC1=O)C(=O)N2C (stereo not drawn) the results were Mdm2-MdmX inh inactive, Gli-Sufu block inactive, aSyn UTR inh inactive, CSC inhib inactive, 697 NFkB inh inactive and Jurkat NFkB inh inactive.
For COc1cc(C(=O)O)ccc1OCC(=O)N1CCOCC1 the results were Mdm2-MdmX inh inactive, Gli-Sufu block inactive, aSyn UTR inh inactive, CSC inhib inactive, 697 NFkB inh 40.2, Jurkat NFkB inh inactive and 697 NFkB conf inactive.
Screening COc1cccc(NC(=O)N2CCC(C(=O)Nc3ccc(C)cc3C)CC2)c1 returned Mdm2-MdmX inh inactive, Gli-Sufu block inactive, aSyn UTR inh inactive, 697 NFkB inh 35.1, Jurkat NFkB inh inactive and 697 NFkB conf inactive.
For CSc1ccc(C2NN=C(c3ccccc3)S2)cc1 (stereo not drawn) the results were Mdm2-MdmX inh inactive, Gli-Sufu block inactive, aSyn UTR inh 68, CSC inhib inactive, 697 NFkB inh inactive, Jurkat NFkB inh inactive and 697 NFkB conf inactive.
Cc1ccc(/C=C2\SC(=S)N(CCC(=O)NNC(=O)c3ccncc3)C2=O)cc1 was read as Mdm2-MdmX inh inactive, Gli-Sufu block inactive, aSyn UTR inh inactive, CSC inhib inactive, 697 NFkB inh 44, Jurkat NFkB inh inactive and 697 NFkB conf 31.
For COc1ccc(-c2sc3ccc(N4CCOCC4)cc3c2C#Cc2ccsc2)cc1 the results were Mdm2-MdmX inh inactive, Gli-Sufu block inactive, CSC inhib inactive, 697 NFkB inh inactive and Jurkat NFkB inh inactive.
Screening O=C(O)C1CC=CCC1C(=O)Nc1ccc(S(=O)(=O)N2CCCc3ccccc32)cc1 (stereo not drawn) returned Mdm2-MdmX inh inactive, Gli-Sufu block inactive, aSyn UTR inh inactive, CSC inhib inactive, 697 NFkB inh inactive, Jurkat NFkB inh inactive and 697 NFkB conf inactive.
For COc1ccccc1CNC(=O)CN1C(=O)NC2(CCCc3sccc32)C1=O (stereo not drawn) the results were Mdm2-MdmX inh inactive, Gli-Sufu block inactive, 697 NFkB inh inactive and Jurkat NFkB inh inactive.
`Cc1ccc(SCC(=O)OC(C)C(=O)NC2(C#N)CCCCC2)cc1` (stereo not drawn) gave Mdm2-MdmX inh inactive, Gli-Sufu block inactive, aSyn UTR inh inactive, CSC inhib inactive, 697 NFkB inh inactive and Jurkat NFkB inh inactive.

Compound activity (PubChem BioAssay)
